Results taken from PubChem BioAssay (NCATS).
Inconclusive results are not listed. A call without a number means that no potency is given here. Active and inactive are the calls of the source. Calls follow the shape of the dose curve; as a rule, active = well fitted inhibition curve with a large enough effect; inconclusive = small, poorly fitted or top-dose-only effect; inactive = flat fitted curve, though single readings scatter. Peptide text beside a SMILES is read from it.

System: ICS
Experiment: qHTS profiling for inhibitors of Plasmodium falciparum proliferation (AID 504749); also: nearly all actives have a fitted effect of over 60% in size
Details: P. falciparum in erythrocytes, SYBR Green DNA, 72 h; series mostly up to 12.8 µM
Procedure, shortened: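 Fluorescence of SYBR Green-bound parasite DNA, read at 485/535 nm, served as the growth measure. Infected erythrocytes were cultured with compound 72 h; artemisinin (0.29 uM) and DMSO wells defined the normalization range.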
Potency is read from the fitted curve at half-maximal effect.

SMILES | Potency
CN(C)CCCOC1C(C(O)CO)OC2OC(C)(C)O[C@@H]21 (stereo not given in full) | inactive
CCC(C)C(=O)OC1CCC=C2C=CC(C)C(CCC3CC(O)CC(=O)O3)[C@@H]21 (stereo not given in full) | inactive
NC(C(=O)O)[C@@H]1CC(Cl)=NO1 (stereo not given in full) | 891 nM (active)
CN1CC(=O)N=C1N | inactive
OCC1OC([S-])[C@H](O)C(O)C1O.[Au+] (stereo not given in full) | inactive
CC(C)C1CCC(C(=O)NC(Cc2ccccc2)C(=O)O)CC1 (stereo not given) | inactive
CCC(CCC(C)C1CCC2C3CC=C4CC(O)CC[C@@]4(C)C3CC[C@@]12C)C(C)C (stereo not given in full) | inactive
C[C@]12CCC(=O)C=C1CCC1C2C(=O)C[C@]2(C)C1CC[C@]2(O)C(=O)CO (stereo not given in full) | inactive
OCC1O[C@H](OC2C(CO)O[C@@](O)(CO)C2O)C(O)C(O)C1O (stereo not given in full) | inactive
CC1(C)OC2CO[C@]3(COS(N)(=O)=O)OC(C)(C)OC3C2O1 (stereo not given in full) | inactive
CC1(C)OC2CC(=O)OC[C@@]23C1CC(=O)[C@]1(C)C3CC[C@@]2(C)C(c3ccoc3)OC(=O)C3O[C@@]321 (stereo not given in full) | inactive
COC1C=CO[C@@]2(C)Oc3c(C)c(O)c4c(O)c(c5c(nc6cc(C)ccn65)c4c3C2=O)NC(=O)/C(C)=C\C=CC(C)C(O)[C@@H](C)C(O)C(C)[C@@H](OC(C)=O)C1C (stereo not given in full) | 5010 nM (active)
COC(=O)C(Cc1ccccc1)NC(=O)C(N)CC(=O)O (stereo not drawn) (H-Asp-Phe-OMe; configuration not given here) | inactive
C[C@]12C=CC(=O)C=C1CCC1C2C(O)C[C@]2(C)C1CC[C@]2(O)C(=O)CO (stereo not given in full) | inactive
CC1(C)S[C@H]2C(NC(=O)[C@@H](N)c3ccc(O)cc3)C(=O)N2[C@@H]1C(=O)O (stereo not given in full) | inactive
